Laboratory results published in publication PMC7819943, “Rice protein-binding microarrays: a tool to detect cis-acting elements near promoter regions in rice”.
Whole data set: some 68,000 sequences, median “fluorescence intensity (a.u.)” near 9,100, cut for the highest 2% near 16,000. This is one part of a sample in which the highest values are shown more often than they occur.

Molecular target: OsWRKY34 (Oryza sativa, UniProt Q0JBA9 1-250)
Assay: protein-binding microarray (RPBM); PBS, 2% BSA, 51.3 ng/ul salmon testes DNA, 50 uM zinc acetate, 200 nM TF, 25 C, 1 h; high values mean tight binding
Settings: protein: recombinant; tags: N-terminal polyhistidine and DsRed monomer fusion (pET32a); label: CyDye5-dUTP incorporated in the synthesized complementary strand; 3' TTTTT single-stranded linker to array surface; dsDNA, one strand shown
In short: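 The binding signal for each feature is its fluorescence intensity in arbitrary units. An Axon 4000B scanner was used to read a custom Agilent array that had been made double-stranded with Cy5-dUTP primer extension, blocked with 2% BSA, incubated at 25 °C for 1 h with 200 nM protein in PBS, 2% BSA, salmon testes DNA and 50 µM zinc acetate, and washed. The protein was an N-terminal polyhistidine–DsRed transcription factor fusion from E. coli BL21-CodonPlus, purified on Ni–NTA.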

Sequence of OsWRKY34 (Q0JBA9 entry or part of it): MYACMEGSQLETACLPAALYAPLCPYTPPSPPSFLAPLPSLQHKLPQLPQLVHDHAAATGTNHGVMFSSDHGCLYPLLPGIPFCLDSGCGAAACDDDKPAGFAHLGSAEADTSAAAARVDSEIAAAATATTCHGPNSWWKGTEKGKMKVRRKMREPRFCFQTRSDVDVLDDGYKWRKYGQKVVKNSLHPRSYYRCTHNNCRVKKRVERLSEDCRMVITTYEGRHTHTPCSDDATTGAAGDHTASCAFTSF

Sequence	binding signal
ACTACTCACTCTTCATTGCTTTTTTTTTTCTCTCTCTAGCCGGAGTCACCTAGTGCAG	9600 fluorescence intensity (a.u.)
CTAGTAGTGCACACAAGCGGCAGCAGGAGGGGAGGGTGGTCGGAGTCACCTAGTGCAG	9190 fluorescence intensity (a.u.)
TTGGTGCTGTTGGTGCGTGGGTGGTGGTATAATTTTCTTTCGGAGTCACCTAGTGCAG	11900 fluorescence intensity (a.u.)
CTCTCTCTCTCTCTCTCTCTCTCTCTCTTCGCCGCGCGGCCGGAGTCACCTAGTGCAG	18300 fluorescence intensity (a.u.)
AGTTGATCGCGGTCAAATCGTCACGTTAGTTGAACCCGGTCGGAGTCACCTAGTGCAG	8260 fluorescence intensity (a.u.)
TTCCTTCTTCCTTCTTTTTTTCTCTCTTCTCCTTTTTTTTCGGAGTCACCTAGTGCAG	10300 fluorescence intensity (a.u.)
CATCTATGACCCATTTTTTTTTATTTGACTGATACCCATCCGGAGTCACCTAGTGCAG	9760 fluorescence intensity (a.u.)
ACCCGTCTCTGTTCATCTCCACATCTTGTCTTCTCGCTGTCGGAGTCACCTAGTGCAG	18100 fluorescence intensity (a.u.)
ATCCATGGGCCTCGTTGGTTATAGCCTGTGTGCATCAACACGGAGTCACCTAGTGCAG	8230 fluorescence intensity (a.u.)
TTCTAAATAATATTTGACGCCGTTGACTTTTTTAAATATACGGAGTCACCTAGTGCAG	14600 fluorescence intensity (a.u.)
TTATTTACAAACGAGTTCCATTTTTTTCTACGGTGATCGGCGGAGTCACCTAGTGCAG	8120 fluorescence intensity (a.u.)
GGGCGGAGCGGGGCGGAGGGAGAGGAGGGAGAGGAGGGAGCGGAGTCACCTAGTGCAG	8480 fluorescence intensity (a.u.)
AAAAACGTCTCAATTGTAAGCTCACTATCTAACAATTTTCCGGAGTCACCTAGTGCAG	11200 fluorescence intensity (a.u.)
GTTGAGGGACCCGCTGGATCTGGTTTTTGATTGAAGGATACGGAGTCACCTAGTGCAG	8800 fluorescence intensity (a.u.)
TCCGTCTGTCTATAGCTACTATTAAAGGAGGGGAGGCTCTCGGAGTCACCTAGTGCAG	8130 fluorescence intensity (a.u.)
CGTCTCTTTTATCCTTCTTTTTTTTCCCATTTTTCTTTTTCGGAGTCACCTAGTGCAG	11900 fluorescence intensity (a.u.)
ATGTGGTTTGGTGAGCGCCGCTGTGCCCACCTAACCCACACGGAGTCACCTAGTGCAG	27300 fluorescence intensity (a.u.)
CATGGGCTAATGTCCTTTTTTTATATATTTTTTTTGCCCTCGGAGTCACCTAGTGCAG	8990 fluorescence intensity (a.u.)
CGGGCGGCGGGTGCGGACTGCGGAGGAGGCTGGCGGGGCACGGAGTCACCTAGTGCAG	8630 fluorescence intensity (a.u.)
GGCTTTTTTGTTGGGCTTCTTTTGATCAAAAACGTTGTTTCGGAGTCACCTAGTGCAG	12000 fluorescence intensity (a.u.)
ACACGGCCACCCGCATCCGCACCACCCGCAAGCCGCGACGCGGAGTCACCTAGTGCAG	9450 fluorescence intensity (a.u.)
AATTGGGAAAATTGGAACCGTGCCACTCCATCATGTTTTCCGGAGTCACCTAGTGCAG	8210 fluorescence intensity (a.u.)
TGTGTGTATGCGTTTATAGGAGTAACTGTGTGTGCGTTTACGGAGTCACCTAGTGCAG	8150 fluorescence intensity (a.u.)
CATTTTTGTTTTTTACTGGGAGATTTTTTTTCCTTTTTCTCGGAGTCACCTAGTGCAG	11200 fluorescence intensity (a.u.)

Sequence	binding signal
TGACAATGGTGTTGCATCTCCAAAGCTGCAGAAACAAACACGGAGTCACCTAGTGCAG	48300 fluorescence intensity (a.u.)
CCCTAAACAGGTCAACCTCAGGTGTTGACTAGAGTACTAGCGGAGTCACCTAGTGCAG	8290 fluorescence intensity (a.u.)
CACACCTAGGCCGCCTTTTTCAACCGGGGAGCACACCTTTCGGAGTCACCTAGTGCAG	10400 fluorescence intensity (a.u.)
CATTTAATCTCCTCGTTACCGCTCAATTAACGCACCGATTCGGAGTCACCTAGTGCAG	8880 fluorescence intensity (a.u.)
AGAGATGCGTGTGTAGGCGGCGGGGAGGGGAGGGCTGTGACGGAGTCACCTAGTGCAG	17700 fluorescence intensity (a.u.)
TGTGGGACGATGGGGAGGTGTGGGGACGCACGCGGGGCGACGGAGTCACCTAGTGCAG	10200 fluorescence intensity (a.u.)
TATACTCCTTATCTTGGATTGGTAGTCTTTAGTTTGCTTTCGGAGTCACCTAGTGCAG	9320 fluorescence intensity (a.u.)
TGTTGTTGACTTTTAAACACATGTTTGATCATTTGTCTTACGGAGTCACCTAGTGCAG	14600 fluorescence intensity (a.u.)
GAGATGGGGAGGGAGGCCGGCCGGGAGAGGGAGAGAGAGGCGGAGTCACCTAGTGCAG	8890 fluorescence intensity (a.u.)
ATCTCTTAACCTTTTTCTTATTACCAAACATGCTAACGGTCGGAGTCACCTAGTGCAG	8030 fluorescence intensity (a.u.)
AATGGTTTGGTTGTTGTTTTTTTTAAAAAAAACTTTCAGGCGGAGTCACCTAGTGCAG	8170 fluorescence intensity (a.u.)
CGCCGTTGACTTTTCATATAATATTTAACAATTCGCTTTACGGAGTCACCTAGTGCAG	36800 fluorescence intensity (a.u.)
CTCTCCTCTCCTCGCTTCTTCGTCTCGCTTGCTCGCTCGCCGGAGTCACCTAGTGCAG	8550 fluorescence intensity (a.u.)
AGATGGTGTTTGGATGGGAGGGATTTATTTTAGTCCCTCTCGGAGTCACCTAGTGCAG	10200 fluorescence intensity (a.u.)
TCCGCCGCCGTCTCCGCCGCCTCCAGCCATCGATCCCGGCCGGAGTCACCTAGTGCAG	8250 fluorescence intensity (a.u.)
TTGGTTCGGTTTTTTCTGCCCGCGTCGGTTTTTGTCTCACCGGAGTCACCTAGTGCAG	20100 fluorescence intensity (a.u.)
CCCGACCAAACACTACGAACTCTTCTACCTTCTTTGTTTCCGGAGTCACCTAGTGCAG	12600 fluorescence intensity (a.u.)
CCGAAGATATCAACCAAACAGACCCGAACTTCTTCCCATTCGGAGTCACCTAGTGCAG	8360 fluorescence intensity (a.u.)
CCAGTTTGTATCTCATGTATTGGGCCTCGAAATCTGGTATCGGAGTCACCTAGTGCAG	12200 fluorescence intensity (a.u.)
TAAGTTGTTTGACTTTTTTTCTAGTCAAACTTGTCTGAGTCGGAGTCACCTAGTGCAG	17000 fluorescence intensity (a.u.)
CCATTCCGCCCACTAGCTTTCTCTCTCTATTTTCTTTTTCCGGAGTCACCTAGTGCAG	16800 fluorescence intensity (a.u.)
ATTTTTATACGGACTCTAAACTCTACTTTTAATTTTATTACGGAGTCACCTAGTGCAG	8490 fluorescence intensity (a.u.)
CAACCCACACACCACCACACAGATCACAACAGCAAGTTGTCGGAGTCACCTAGTGCAG	8160 fluorescence intensity (a.u.)
